Only some compounds are listed: those with a hit (about 2.1% of all), similar ones and a draw of the others.
ARNT TACC3 PPI: ARNT/TACC3 interaction disruption; Q9Y6A5; AlphaScreen His-ARNT PAS-B/GST-TACC3 binding, luminescence; TACC3 fragment carries E629A point mutation; inhibition, % at 9.99 µM; 390,000 compounds, 0.66% hits;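 active = mean inhibition of replicates at least 50% and at least half of replicates each reaching 50%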;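 note: 0% = complete ARNT plus TACC3 wells and 100% = ARNT alone without TACC3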
PfHsp90 set2: inhibits growth of yeast expressing Plasmodium falciparum Hsp90 | S. cerevisiae expressing PfHsp90, BacTiter-Glo ATP, 48 h; yeast lacking PDR1 and PDR3 efflux regulators | inhibition, % at 9.4 µM | 310,000 compounds, 0.32% hits;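 active = every replicate shows inhibition above about 80%, whatever the replicate mean, limit read from the data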;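 note: 0% = DMSO neutral controls and 100% = 20 µM radicicol positive controls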
SIRT5 block: blocks human SIRT5 desuccinylation of peptide. inhibition, % at 15 µM. 330,000 compounds, 1.1% hits. Q9NXA8. Purified SirT5, succinyl-peptide AMC, trypsin-coupled fluorescence; in the data active = inhibition above about 15%
Target sequence (Q9NXA8 whole entry, looked up): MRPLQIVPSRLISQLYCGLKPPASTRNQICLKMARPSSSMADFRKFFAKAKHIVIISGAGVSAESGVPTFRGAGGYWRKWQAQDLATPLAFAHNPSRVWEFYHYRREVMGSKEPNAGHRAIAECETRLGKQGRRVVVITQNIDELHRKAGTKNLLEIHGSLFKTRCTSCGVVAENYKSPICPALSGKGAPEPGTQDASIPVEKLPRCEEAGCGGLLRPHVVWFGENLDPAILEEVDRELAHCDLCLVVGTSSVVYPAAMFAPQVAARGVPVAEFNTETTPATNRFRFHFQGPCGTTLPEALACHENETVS
NSD2 inh: blocks human histone methyltransferase NSD2. O96028. NSD2 peptide methylation, AlphaScreen, 120 min. inhibition, % at 12.5 µM. 310,000 compounds, 0.54% hits; in the data active = inhibition above about 50%
CASP6 VEID inh: inhibitors of human caspase-6; inhibition, % at 12.5 µM; purified caspase-6, Z-VEID-R110 cleavage fluorescence; 350,000 compounds, 0.53% hits; AID 686996; P55212;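 active = mean inhibition across replicates at least about 35%, with every replicate also reaching that limit, limit read from the data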;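 note: 0% = median of neutral control wells and 100% = no fluorescence left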
* marks the source's active call; other numbers are inactive results; ! = a repeat was not active.

For CCCCn1c(N)c(N(CCC(C)C)C(=O)c2cccc(N3C(=O)c4ccccc4C3=O)c2)c(=O)[nH]c1=O the results were ARNT TACC3 PPI -6.1, PfHsp90 set2 18.6, SIRT5 block -3.0, NSD2 inh 0.5 and CASP6 VEID inh -0.1.
O=C(N/C(=C\c1ccco1)C(=O)N1CCCCC1)c1ccc([N+](=O)[O-])cc1 was read as ARNT TACC3 PPI -17.0, PfHsp90 set2 9.0, SIRT5 block 17.0*, NSD2 inh 0.6 and CASP6 VEID inh -4.0.
`CCCC#Cc1ccc2c(c1)O[C@H](CN(C)C(=O)C1CC1)[C@H](C)CN([C@H](C)CO)S2(=O)=O` gave ARNT TACC3 PPI 49.9*, SIRT5 block -1.6 and CASP6 VEID inh 0.7.
Screening O=C(/C=C1\OCc2cc(OCc3ccccc3)ccc21)OCc1ccccc1 returned SIRT5 block -2.1 and CASP6 VEID inh 1.7.
O=C(NCCCCc1ccccc1)c1ccc(Br)cc1 was read as ARNT TACC3 PPI -3.7, PfHsp90 set2 111.7*, SIRT5 block 3.8, NSD2 inh -3.0 and CASP6 VEID inh -2.9.
O=C(Nc1nnc(-c2ccccn2)o1)c1cccc(Cl)c1 was read as ARNT TACC3 PPI 52.2*, PfHsp90 set2 -2.9, SIRT5 block -0.7, NSD2 inh -0.4 and CASP6 VEID inh -2.3.
`C[C@@H]1CN([C@H](C)CO)S(=O)(=O)c2ccc(C#CC3CCCC3)cc2O[C@@H]1CN(C)C` gave ARNT TACC3 PPI 42.0, SIRT5 block 3.3 and CASP6 VEID inh 0.2.
Screening CCC(c1nnc(SCC(=O)Nc2cc(C)on2)o1)N(C)C (centres undefined) returned ARNT TACC3 PPI 75.5*, PfHsp90 set2 -0.1, SIRT5 block -2.5, NSD2 inh -1.0 and CASP6 VEID inh 2.2.
O=S(=O)(N[C@H]1CC[C@H](CCn2cc(-c3cccc(F)c3)nn2)O[C@H]1CO)c1ccccc1 was read as ARNT TACC3 PPI -0.9, SIRT5 block -3.5 and CASP6 VEID inh -1.2.
`C[C@H](CO)N1C[C@H](C)[C@@H](CN(C)C(=O)c2cnccn2)Oc2ncc(C#CCC3CCCC3)cc2C1=O` gave ARNT TACC3 PPI 2.0, SIRT5 block 9.7 and CASP6 VEID inh -0.2.
Screening O=C(CNS(=O)(=O)c1ccccc1)NCC(=O)N1CCCCC1 returned ARNT TACC3 PPI 4.6, PfHsp90 set2 13.5, SIRT5 block 15.0*, NSD2 inh 0.4 and CASP6 VEID inh -0.5.
`C[c-]1[c-](C)[c-](C)[c-](C)[c-]1C.[Fe].c1cc2nccc(N3CCCC3)[c-]2c1` (centres undefined) gave ARNT TACC3 PPI 62.4*, PfHsp90 set2 -3.0, SIRT5 block 1.4 and CASP6 VEID inh 38.0*!.
Screening C[C@H]1CN([C@@H](C)CO)C(=O)c2cc(NC(=O)c3ccncc3)ccc2O[C@@H]1CN(C)C(=O)Nc1ccc(C(F)(F)F)cc1 returned CASP6 VEID inh -0.9.
Screening COc1ccc(NC(=O)Nc2ccc3c(c2)CC(=O)N([C@@H](C)CO)C[C@H](C)[C@H](CN(C)Cc2ccccc2)O3)cc1 returned ARNT TACC3 PPI -0.6, SIRT5 block 3.8 and CASP6 VEID inh -0.3.
`Cc1noc(C)c1NC(=O)N(C)C[C@@H]1Oc2ccc(NC(=O)Nc3ccc(F)cc3)cc2CC(=O)N([C@@H](C)CO)C[C@H]1C` gave ARNT TACC3 PPI -3.0, SIRT5 block -4.3 and CASP6 VEID inh 1.3.
Screening C[C@@H]1CN([C@@H](C)CO)C(=O)Cc2cc(NC(=O)Cc3cn(C)c4ccccc34)ccc2O[C@H]1CN(C)Cc1ccc(-c2ccccc2)cc1 returned SIRT5 block 9.3 and CASP6 VEID inh 1.7.
O=C(N/N=C/c1ccc(O)cc1O)c1ccncc1 was read as ARNT TACC3 PPI 73.7*, PfHsp90 set2 5.0, SIRT5 block -4.2, NSD2 inh 3.6 and CASP6 VEID inh -7.1.
For Cn1c(SCC(=O)NCC2CCCO2)nnc1-c1ccc(Cl)cc1 (centres undefined) the results were ARNT TACC3 PPI 6.7, PfHsp90 set2 5.2, SIRT5 block 19.2* and CASP6 VEID inh -1.0.
Screening O=C(N/N=C/c1ccc(O)cc1O)/C(=C/c1ccccc1)CCO returned ARNT TACC3 PPI 70.4*, PfHsp90 set2 -11.5 and NSD2 inh -3.6.

Screening results from PubChem BioAssay.
